# Assay outcomes from PubChem.
# A selection: hits, their analogues and other compounds. The true share with any hit is near 3.2%.
# CHT allo act: CHT positive allosteric modulators, primary screen, cell-based, membrane potential dye, choline EC20 | High affinity choline transporter 1 (Homo sapiens), Q9GZV3 | CHT-expressing cells; stronger effect = higher value; LV-AA mutant CHT in HEK293 cells | B-score at 10 µM | 310,000 compounds, 0.49% hits | AID 488977, 2010;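 active = initial fluorescence not abnormally high and integrated response B-score, plate-corrected, over 3 SD above library mean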
# Target sequence (Q9GZV3 whole entry, looked up): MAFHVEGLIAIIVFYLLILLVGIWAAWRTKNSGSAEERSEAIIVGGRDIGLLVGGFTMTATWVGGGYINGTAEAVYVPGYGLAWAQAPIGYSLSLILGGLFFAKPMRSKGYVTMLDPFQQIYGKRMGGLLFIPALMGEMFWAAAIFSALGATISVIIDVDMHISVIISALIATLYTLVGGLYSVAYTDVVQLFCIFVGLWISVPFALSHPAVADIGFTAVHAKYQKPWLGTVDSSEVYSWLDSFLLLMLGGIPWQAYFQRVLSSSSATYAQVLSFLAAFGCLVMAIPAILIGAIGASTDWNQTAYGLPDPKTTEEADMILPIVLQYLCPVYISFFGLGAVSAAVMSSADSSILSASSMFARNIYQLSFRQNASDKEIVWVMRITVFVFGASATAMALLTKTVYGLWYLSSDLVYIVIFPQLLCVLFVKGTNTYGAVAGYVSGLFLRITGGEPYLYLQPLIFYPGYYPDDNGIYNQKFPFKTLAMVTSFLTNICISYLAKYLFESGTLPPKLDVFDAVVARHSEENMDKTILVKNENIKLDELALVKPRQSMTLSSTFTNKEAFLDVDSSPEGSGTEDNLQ
# HDAC3 inhib: HDAC3 deacetylase inhibitors, primary screen, biochemical, fluorescence, cell-free homogeneous | 320,000 compounds, 0.15% hits | recombinant HDAC3, fluorogenic peptide/trypsin coupled | Histone deacetylase 3 (Homo sapiens), O15379 | inhibition, % at 8.3 µM | AID 2718, 2010; in the data active = inhibition above about 26%, passing the limit was not always enough
# ANO1 activ: TMEM16A chloride channel activators or potentiators, primary screen, cell-based, HTS; HEK293 TMEM16A/YFP-H148Q/I152L, iodide quench fluorescence; stronger effect = lower value; AID 623877, 2012; B-score at 10 µM; 340,000 compounds, 0.3% hits; Anoctamin-1 (Mus musculus), Q8BHY3;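 active = fluorescence-ratio B-score plate-corrected deviation score at least 3 library SD below zero, with starting fluorescence score within 5 deviations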;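 note: channel opened by trigger with iodide after compound preincubation; score built on the fluorescence ratio of max minus min over baseline; more negative score means more quench and so TMEM16A activation or potentiation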
# PHOSPHO1 inh: PubChem AID 1565. Phosphoethanolamine/phosphocholine phosphatase (Homo sapiens), Q8TCT1. recombinant PHOSPHO1, absorbance phosphatase assay. inhibition, % at 13.3 µM. 290,000 compounds, 1.1% hits; in the data active = inhibition above about 60%
# ANO1 block: TMEM16A chloride channel inhibitors, primary screen, cell-based, HTS; HEK293 TMEM16A/YFP iodide influx fluorescence, ionomycin; normalized B-score (activity score, 25-100; higher = stronger inhibition) at 10 µM; 310,000 compounds, 1.2% hits;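 active = ratio plate-corrected score three or more library SD toward inhibition, starting fluorescence score within five deviations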;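 note: score derived from kinetic fluorescence span divided by baseline fluorescence per well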
# CHT inh: inhibitors of human choline transporter CHT | High affinity choline transporter 1 (Homo sapiens), Q9GZV3 | CHT-expressing cells, membrane potential dye, choline response; stronger effect = lower value | B-score at 10 µM | 310,000 compounds, 0.86% hits | AID 488975, 2010;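 active = B-score over 3 SD under the library average, and starting fluorescence ratio not unusually high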;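 note: choline stimulus applied at its EC90 after an EC20 pre-addition; B-score computed on integrated fluorescence ratio after choline addition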
# TMEM16A reconf: TMEM16A chloride channel inhibitors, confirmation, cell-based, re-confirmation. shares compounds with ANO1 block. HEK293 TMEM16A/YFP-H148Q, iodide quench fluorescence; ionomycin added to raise cell calcium. inhibition, % at 10 µM. 2,300 compounds, 39% hits. AID 652189, 2013;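 active = mean duplicate percent inhibition, scaled so buffer wells are 0 and the reference blocker 100, over three buffer SD above buffer mean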
# HEK293 Ca mobil: calcium mobilization in TMEM16A/YFP HEK293 cells, confirmation, counter-screen for TMEM16A inhibitor project; Fluo4 calcium mobilization; shares compounds with ANO1 block; 2,300 compounds, 2% hits; calcium response (% of ionomycin), % at 10 µM; AID 652231, 2013;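 active = duplicate-averaged calcium signal over 20% of the ionomycin maximum, relative to buffer baseline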;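 note: each well's signal is peak minus trough fluorescence divided by its pre-addition baseline; 0% = buffer wells and 100% = ionomycin wells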
# Parental YFP cnt: iodide YFP quench changes in parental YFP-HEK293, counter-screen for TMEM16A inhibitor project, cell-based; YFP ratio F(max-min)/F0 at 10 µM; shares compounds with ANO1 block; 2,300 tested, under 10 active; ionomycin;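 active = yellow fluorescent protein signal ratio exceeding the buffer control mean by over 5 SD of those controls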;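 note: ratio is mean of duplicate wells from kinetic YFP trace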
# ClC-1 inh: ClC-1 chloride channel inhibition, selectivity assay for TMEM16A inhibitor project, cell-based, voltage-dependent ClC-1; shares compounds with ANO1 block; CHO ClC-1-YFP, iodide influx fluorescence quench; iodide control reads 0, buffer control 100; 2,300 tested, under 10 active; ratio percent, % at 10 µM;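 active = duplicate-mean ratio percent above the mean of iodide-only control wells, which defines zero, plus 5 of their SD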;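 note: higher percent means stronger block of ClC-1 iodide influx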
# Active calls of the source: *; i = inactive; · = no result shown; ! = repeats disagree.
SMILES,CHT allo act,HDAC3 inhib,ANO1 activ,PHOSPHO1 inh,ANO1 block,CHT inh,TMEM16A reconf,HEK293 Ca mobil,Parental YFP cnt,ClC-1 inh
CN(CC1COc2ccccc2O1)C(=S)Nc1ccccc1 (centres undefined),i,-17,i,·,i,i,·,·,·,·
Cc1ccc(-c2nc3sc4c(c3c(=O)n2N)CC(C)(C)OC4)cc1,i,0,i,-12,i,i,·,·,·,·
CCCn1c(SCc2nc(-c3cccs3)no2)nnc1-c1ccncc1,i,2,i,-3,i,i,·,·,·,·
Cc1nc2cc(-c3ccsc3-n3c(C)ccc3C)[nH]n2c(=O)c1Cl,i,4,i,49,100*,i,20%*,i,-0.91,-14
Nc1ccc2nc(SCC(=O)N3CCOCC3)sc2c1,i,-4,i,8,i,i,·,·,·,·
CC1(C)C[C@@H]2C[C@@](C)(CN2C(=O)c2cc(COc3cccc(C(F)(F)F)c3)on2)C1,i,5,i,23,25*,i,i,i,-1.2,-14
O=C(C1CCCO1)N1CCN(C(=S)Nc2ccc(Cl)cc2Cl)CC1 (centres undefined),i,7,i,-9,i,i,·,·,·,·
COc1ccc(N2C(=O)C3CCCN3C2c2cccc(OC)c2OC)cc1 (centres undefined),i,2,i,-9,25*,i,i,i,-0.9,-6
O=C(C1CCC1)N1CCc2cc(S(=O)(=O)N3CCN(c4ccccn4)CC3)ccc21,i,3,i,-36,i,i,i,i,-1.2,-4
CCOC(=O)N1CCN(c2ccc(C(C)=O)cc2F)CC1,i,2,i,-7,i,i,·,·,·,·
O=c1c2ccccc2c(C=Nc2cccc(O)c2)c(O)n1-c1ccc2c(c1)OCO2,i,-6,i,4,25*,i,i,i,-1.3,3
CC(=O)c1ccc(NC(=S)N2c3ccccc3CC2C)cc1 (centres undefined),i,8,i,5,i,i,·,·,·,·
CC(CSc1n[nH]c(=S)s1)c1ccccc1 (centres undefined),·,·,i,·,·,·,·,·,·,·
Cc1ccc(CN2CCN(Cc3cnc(C)s3)CC2CCO)cc1 (centres undefined),i,-2,i,6,i,i,·,·,·,·
CC1CC(C)CN(c2ncnc3c2cnn3Cc2ccc(Cl)cc2)C1 (centres undefined),i,14,i,0,25*,i,i,i,-1,-2
Cc1noc(C)c1COC(=O)c1cccc(S(=O)(=O)N2c3ccccc3CC2C)c1 (centres undefined),i,13,i,8,100*,i,25%*,i,-1,-18
CC(C)CCOc1cccc(OCC(=O)Nc2ccncc2)c1,i,5,i,11,25*,i,17%*,i,-1.2,-8
Cc1ccc(S(=O)(=O)N2CCN(CC(=O)Nc3ccc(N4CCOCC4)cc3)CC2)cc1C,i,-2,i,-12,i,i,·,·,·,·
CC(NC(=O)C1CCC1)c1ccc2c(c1)OCO2 (centres undefined),i,-4,i,5,25*,i,i,i,-0.89,-5
